Sampled rows, rich in hits. Any-hit rate of the full collection: about 8.8%.
LMNA splice mod – qHTS Assay for Modulators of Lamin A Splicing. AID 1487, 2009. HeLa LMNA splicing GFP/RFP minigene ratio, 48 h. Potency, µM (doses to about 46.1 µM), for the others: at the top dose ratio change, negative = inhibition, actives largely listed as inhibitors. hit rate 0.01% among 200,000; active = well fitted inhibition curve with a large enough effect in the signal ratio, with a control signal flat, not every such curve was filed as active; inconclusive = small, poorly fitted or top-dose-only effect, or effect the other way, or a change in a side signal; the % refers to the signal ratio; also: % is scaled to controls: 0 for no effect and ±100 for the full control effect
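Read-out is the ratio of GFP to DsRed2 object intensity, acquired by 488 nm laser-scanning cytometry on HeLa lamin A-EGFP minigene reporter cells. Compound incubation 48 hrs at 37 °C in Opti-MEM with 2% FBS; DMSO 0.5% final.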
HPGD inh – qHTS Assay for Inhibitors of HPGD (15-Hydroxyprostaglandin Dehydrogenase); hit rate 4.3% among 150,000; 15-hydroxyprostaglandin dehydrogenase [NAD(+)] (Homo sapiens), P15428; Potency, µM, for the others: at the highest dose activity change, negative = inhibition, most hits filed as inhibitors; AID 894, 2007; purified HPGD, NADH fluorescence kinetic, PGE2 substrate; active = well fitted inhibition curve with a large enough effect, not every such curve was filed as active; inconclusive = small, poorly fitted or top-dose-only effect, or another doubt; inactive = no such curve, though single readings can be large or run the other way; also: % is scaled to controls: 0 for no effect and ±100 for the full control effect
Target sequence (P15428 whole entry, looked up): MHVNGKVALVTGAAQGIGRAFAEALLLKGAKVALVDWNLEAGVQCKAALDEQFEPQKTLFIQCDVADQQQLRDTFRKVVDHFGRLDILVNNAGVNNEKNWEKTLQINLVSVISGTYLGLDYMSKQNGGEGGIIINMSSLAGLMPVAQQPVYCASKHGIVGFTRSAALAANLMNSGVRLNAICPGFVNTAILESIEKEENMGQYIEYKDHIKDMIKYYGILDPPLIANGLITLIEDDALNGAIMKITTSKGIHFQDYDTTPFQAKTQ
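NADH formation kinetics: reaction with 30 uM PGE2 and 1 mM NAD+ (final), 20 nM enzyme, Tris-HCl pH 8 with Tween 20, after 15 min compound preincubation at room temperature. Fluorescence change, last versus first of five reads.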
HttQ103 aggreg – qHTS Multiplex Assay to Identify Dual Action Probes in a Cell Model of Huntington: Aggregate Formation (GFP). PC12 HttQ103-GFP aggregates, Acumen cytometry, 40 h. Potency, µM (highest dose often 46.1 µM), without a hit: at the highest dose activity change, negative = inhibition, usual class: inhibitors. hit rate 1.1% among 220,000. AID 1688, 2009; also: % is scaled to controls: 0 for no effect and ±100 for the full control effect; nearly all actives have a fitted effect of over 60% in size
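Using laser scanning cytometry, GFP-positive aggregates were counted after lysis of PC12 cells induced with 100 nM tebufenozide to express HTT exon 1 Q103–GFP. Compounds were tested in titration.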
HTT ATP protect – qHTS Multiplex Assay to Identify Dual Action Probes in a Cell Model of Huntington: Cytoprotection (ATP) | PC12 HTT-Q103 induced, cytoprotection, ATP luminescence, 40 h | Potency, µM (highest dose often 56.4 µM), without a hit: cytoprotection (ATP increase), usual class: activators | hit rate 0.14% among 230,000; also: % of control where 0% means no effect; nearly all actives have a fitted effect of over 45% in size
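Rat PC12, Q103 Htt exon1-GFP fusion, ecdysone promoter; tebufenozide inducer 100 nM final; compound titration; qHTS, 1500 cells/well; ATPlite luminescent read.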
ALDH1A1 inh – qHTS Assay for Inhibitors of Aldehyde Dehydrogenase 1 (ALDH1A1); Aldehyde dehydrogenase 1A1 (Homo sapiens), P00352; Purified ALDH1A1, NADH fluorescence, propionaldehyde substrate; Potency, µM (highest dose often 75.3 µM), for inactives: at the highest dose activity, negative = inhibition, usual class: inhibitors; hit rate 7.3% among 220,000; AID 1030, 2008; active = well fitted inhibition curve with a large enough effect, not every such curve was filed as active; inconclusive = small, poorly fitted or top-dose-only effect, or another doubt; inactive = no such curve, though single readings can be large or run the other way;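 also: plate controls were no enzyme wells and a reference inhibitor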
Target sequence (P00352 whole entry, looked up): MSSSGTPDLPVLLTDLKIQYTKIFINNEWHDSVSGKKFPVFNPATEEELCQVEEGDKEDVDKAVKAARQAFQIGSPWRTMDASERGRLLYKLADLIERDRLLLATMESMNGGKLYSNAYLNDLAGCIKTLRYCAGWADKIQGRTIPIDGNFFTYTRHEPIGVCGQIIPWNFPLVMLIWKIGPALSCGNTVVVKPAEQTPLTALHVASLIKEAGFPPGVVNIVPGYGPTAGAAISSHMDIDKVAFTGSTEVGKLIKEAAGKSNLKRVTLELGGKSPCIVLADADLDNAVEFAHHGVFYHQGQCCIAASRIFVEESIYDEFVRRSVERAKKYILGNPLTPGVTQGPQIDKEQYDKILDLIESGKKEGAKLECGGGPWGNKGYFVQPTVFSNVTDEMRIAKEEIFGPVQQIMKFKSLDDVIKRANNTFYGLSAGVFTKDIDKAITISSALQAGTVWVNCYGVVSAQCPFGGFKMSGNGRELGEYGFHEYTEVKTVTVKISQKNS
Active calls of the source: *; ? = inconclusive; · = no result given; [ ] = another dose, or the depositor's remark. Unless noted, calls follow the shape of the dose curve; as a rule, active = well fitted curve in the direction sought with a large enough effect; inconclusive = small, poorly fitted or top-dose-only effect, or another doubt; inactive = no such curve, though single readings can be large; an effect the other way counts as inactive or inconclusive. Potency is read from the fitted curve at half-maximal effect.

SMILES	LMNA splice mod	HPGD inh	HttQ103 aggreg	HTT ATP protect	ALDH1A1 inh
CC(C)OCCCNC(=O)c1sc(=S)n(C)c1N	0.0%	28.2µM*	18.2%	-8.2%[0.074 µM]	-95.7%
CCCN(CC(=O)Nc1ccc(C(N)=O)cc1)CC(=O)Nc1cc(Cl)ccc1Cl	29.8%[46 µM]	·	37.1%	10.2%[10 µM]	11.4%
O=C(Nc1cccn(Cc2cccc(F)c2)c1=O)NC1CCCCC1	·	·	-0.3%[9.22 µM]	-18.2%[10 µM]	?
CCN(c1cccc(C)c1)S(=O)(=O)c1ccc(N2CCCCS2(=O)=O)cc1	15.6%[46 µM]	·	·	·	·
CCC(Sc1nc2cc3c(cc2c(=O)n1CCCCCC(=O)NCc1ccc2c(c1)OCO2)OCO3)C(=O)NCCCOC (stereo unspecified)	-4.8%[46 µM]	·	·	·	·
CCOCC(=O)Nc1ccc(C)c(Cl)c1	7.3%	15.8µM*	6.7%	2.7%	25.1µM*
CC(C)(C)NC(=O)NC(=O)CN1CCN(c2ncc(C(F)(F)F)cc2Cl)CC1	?	-21.3%	-27.6%	10.3%[10 µM]	28.2µM*
O=C(N/N=C/c1coc2ccccc2c1=O)c1cc(O)cc(O)c1	·	·	-22.3%	-39.9%	?
Cc1cccc(NC(=O)CN2CCN(CC(=O)Nc3cccc(C)c3)CC2)c1	4.1%	-2.2%	13.9%	-5.5%	20µM*
Cc1c(C(=O)Nc2ccc3c(c2)OCCO3)sc2nc(-c3ccccc3)cn12	?	-11.0%	15.8µM*	24.5%[10 µM]	-8.5%
Clc1ccc(OCc2nn3c(C4CCCCC4)nnc3s2)c(Cl)c1	?	2.82µM*	-24.6%	-0.2%[0.074 µM]	?
CN(C)S(=O)(=O)c1cccc(NC(=S)Nc2cc(Cl)cc(Cl)c2)c1	-1.3%	-23.1%	-3.9%[1.84 µM]	10.2%	?
C[C@]12CCC(=O)C=C1CC[C@@H]1[C@@H]2[C@@H](O)C[C@@]2(C)[C@H]1CC[C@]2(O)C(=O)COP(=O)(O)O	·	·	-12.0%	-30.3%	·
Cc1csc2c(SCC(=O)NNC(=O)C(Cl)Cl)ncnc12	6.1%[46 µM]	·	8.7%[9.22 µM]	2.9%[10 µM]	28.2µM*
COC(=O)C/C=C/[C@@H](C)[C@H](OC)c1c(Br)ccc2c1OCO2	·	-16.0%	·	?	1.2%
CCOCCCNC(=O)C1CCC(CNS(=O)(=O)c2cccc3nsnc23)CC1 (stereo unspecified)	3.4%	25.1µM*	1.3%	-11.9%[10 µM]	2.6%
Cc1cccc(-c2nc(CSc3nc4c(c(=O)[nH]3)CCC4)c(C)o2)c1	?	2.82µM*	4.7%	·	-2.4%
CC(=O)N(c1cccc(C)c1)C1SC(=O)N(c2ccccc2)C1=O (stereo unspecified)	4.3%	·	9.3%	-2.5%	8.91µM*
O=C(C1=C[C@@H](c2ccccc2)C[C@@H](OCc2ccc(CO)cc2)O1)N1CCCCCCC1	·	·	15.7%[9.22 µM]	31.7%[10 µM]	25.1µM*
NN/C(=C\[N+](=O)[O-])Nc1ccc(Cl)cc1	?	·	-0.4%[9.22 µM]	?	28.2µM*
COc1ccc2nc(/C=N/NC(=O)[C@H](C)NC(=O)OC(C)(C)C)ccc2c1	-0.2%	?	-9.2%	·	?
O=C(Cn1nnc(-c2ccccc2-n2cnnn2)n1)NCc1ccccc1	-5.2%	-16.3%	-9.8%	-8.1%[10 µM]	10µM*
CCN(CC)C(=O)c1ccc(COc2ccccc2Cl)cc1	-8.0%	0.355µM*	6.6%[9.22 µM]	-1.1%	?
O=C(NCc1ccc(N2CCCC2=O)cc1)c1ccc(F)cc1	?	·	11.7%	-34.0%	7.2%
Cc1nc(CC(C)C)cc(C(=O)N2CCCC(CNS(=O)(=O)c3cccs3)C2)n1 (stereo unspecified)	?	·	16.3%[9.22 µM]	16.2%[10 µM]	-9.1%
SMILES	LMNA splice mod	HPGD inh	HttQ103 aggreg	HTT ATP protect	ALDH1A1 inh
Cn1nnnc1SCc1ccc(C(=O)Nc2ccccc2F)cc1	11.9%	15.8µM*	?	-10.8%	?
CC(C)n1c(N2CCN(CC(=O)NCc3cccs3)CC2)nc2ccccc21	-18.7%	-11.2%	?	-7.9%[10 µM]	10µM*
COc1ccc(C2C(=O)N(C3CCC(C)CC3)CC(=O)N2Cc2ccc(C)cc2)cc1OC (stereo unspecified)	-2.3%[46 µM]	·	·	·	·
Cc1cc(C)nc(SCc2ccc(C(=O)N/N=C/c3ccc(C(=O)O)cc3)cc2)n1	-1.2%[46 µM]	·	10.0%	3.2%	-5.3%
CCCN1C(=O)c2cc(C(=O)Nc3ccc(OC)c(OC)c3)ccc2C1Nc1ccc(OC)c(OC)c1 (stereo unspecified)	19.1%[46 µM]	·	12.9%	-15.1%	?
COc1ccc(OCc2nnc(SCc3ccc(C(=O)O)cc3)o2)cc1	·	·	3.5%[9.22 µM]	-18.5%[10 µM]	13.1%
O=C1S/C(=C\c2ccc(N3CCOCC3)o2)C(=O)N1Cc1c(F)cccc1Cl	?	?	21.0%	-33.5%	0.126µM*
COc1ccc(-c2cc(=O)c3ccccc3o2)cc1OC	-10.5%	?	·	·	?
NCOC(=O)Cc1ccc(Br)cc1	·	-2.0%	·	13.7%[10 µM]	-3.3%[13.5 µM]
CCc1ccccc1NC(=O)CSC1=C(C#N)C(c2ccc3c(c2)OCO3)C2=C(CCCC2=O)N1 (stereo unspecified)	0.0%	-19.8%	-6.0%	5.1%	25.1µM*
Cc1cc(/C=C2\SC(=S)N(C)C2=O)c(C)n1-c1cccc(O)c1	·	·	3.8%[9.22 µM]	18.6%[10 µM]	·
CCOC(=O)c1noc2ncnc(Nc3cccc(OC)c3)c12	-6.2%[46 µM]	·	·	·	·
Cc1cc2c(cc(C(=O)OCC(=O)NCc3ccco3)n2C)s1	?	14.1µM*	7.9%	-36.5%	-20.3%
CCc1nc(N[C@H](C(=O)O)C(C)C)c2oc3ccccc3c2n1	·	·	-14.0%[9.22 µM]	2.8%[10 µM]	0.794µM*
CCN(CC)S(=O)(=O)c1ccc(NC(=O)c2c(C)oc3ncnc(N4CCOCC4)c23)cc1	-5.3%[46 µM]	·	·	·	·
CCN(C(=O)CSc1nnc(-c2ccccc2)n1C)C1CCS(=O)(=O)C1 (stereo unspecified)	·	·	0.3%	-8.8%	-3.5%
COC(=O)NC(CCc1ccccc1)C(C(=O)OC)C(=O)OC (stereo unspecified)	·	-8.3%	·	-55.4%	7.0%
CCCCCCCCCCCCCCCC[N+](C)(C)CC	·	·	14.1µM*	-98.0%	·
CC(O)CNc1ccc(-c2nn(C)c(=O)c3ccccc23)cc1[N+](=O)[O-] (stereo unspecified)	·	·	-4.9%[9.22 µM]	-26.9%	7.94µM*
CCOc1ccc(OCC)c(NC(=O)CC(C)n2nc(C)cc2C)c1 (stereo unspecified)	6.9%[46 µM]	·	·	·	·
Cc1ccc(-n2nc(C)c3c2OC(N)=C(C#N)C3c2ccccc2F)cc1 (stereo unspecified)	-11.1%	-13.9%	?	15.5%	3.98µM*
COc1cc(NC(=O)c2nn(-c3ccc(F)cc3)c(=O)n(C)c2=O)cc(OC)c1OC	-6.4%[46 µM]	·	·	·	·
Clc1ccc(N=c2ssnc2Cl)nc1	·	·	-17.9%[9.22 µM]	-34.8%[10 µM]	-3.3%
NC(=O)c1ccc(NC(=O)CN2CCN(c3ccc(Cl)cc3)CC2)cc1	·	·	?	·	22.4µM*
